# Measured values: PubChem BioAssay AID2283176 (EPA ToxCast)
# Records with an inconclusive call do not appear. Activity calls are given as the source filed them. The calls were made as follows: active = hit-call score of the fitted dose curve at least 0.9, where 1 is the maximum; inconclusive = response in the unintended direction; inactive = score below 0.9.
# Target: human MAP Kinase-Activated Protein Kinase 5 (MAPKAPK5), MAPKAPK5 (gene 8550) (UniProt Q8IW41)
# Experiment: NVS_ENZ_hMAPKAPK5: NovaScreen (NVS) Enzymatic Assay for human MAP Kinase-Activated Protein Kinase 5 (MAPKAPK5)
# Method: NVS_ENZ_hMAPKAPK5 is a biochemical, single-readout assay that uses extracted gene-proteins in a cell-free assay. Measurements were taken 1 hour after chemical dosing in a 384-well plate.NVS_ENZ_hMAPKAPK5 is one of one assay component(s) measured or calculated from the NVS_ENZ_hMAPKAPK5 assay. It is designed to make measurements of enzyme activity, a form of enzyme reporter, as detected with fluorescence intensity signals by Fluorescence and electrophoretic mobility shift technology.Data from the assay component NVS_ENZ_hMAPKAPK5 was analyzed into 1 assay endpoint. This assay endpoint, NVS_ENZ_hMAPKAPK5, was analyzed in the positive analysis fitting direction relative to DMSO as the negative control and baseline of activity. Using a type of enzyme reporter, loss-of-signal activity can be used to understand changes in the enzymatic activity as they relate to the gene MAPKAPK5. Furthermore, this assay endpoint can be referred to as a primary readout, because this assay […]. To generalize the intended target to other relatable targets, this assay endpoint is annotated to the kinase intended target family, where the subfamily is serine/threonine kinase.
# Binding assays used specific radioligands (tritiated, iodinated) with non-radioactive competitive displacement ligands in agonist or antagonist protocols (as indicated) and various reference compounds and inhibitors to titrate specific binding to receptors and transporters. Most enzyme assays (CYPs, kinases, phosphatases, proteases, HDACs) used recombinant protein and specific substrates (fluorescence mostly, some colorimetric and radioactive) and inhibitors, followed by a biochemical separation of substrate and product. All assays for the biochemical HTS were initially run in duplicate at a single concentration (10 uM for CYP450 assays and 25 uM for all others). Assay-chemical combinations meeting a pre-defined threshold (e.g., 30% inhibition and other criteria defined below) were then run in singleton concentration-response format with maximum concentration of 20 uM for CYPs and 50 uM for all others. Each assay was run with positive and negative controls, and concurrent controls on every plate. The follow-up (secondary) screen tested active chemical-pairs in concentration series, as well as a few additional assays not tested in the primary screen, some selected negative inactives, and several cases re-run in the concentration series for confirmatory purposes.
# human MAP Kinase-Activated Protein Kinase 5 (MAPKAPK5), MAPKAPK5 (gene 8550), sequence (Q8IW41 whole entry, looked up): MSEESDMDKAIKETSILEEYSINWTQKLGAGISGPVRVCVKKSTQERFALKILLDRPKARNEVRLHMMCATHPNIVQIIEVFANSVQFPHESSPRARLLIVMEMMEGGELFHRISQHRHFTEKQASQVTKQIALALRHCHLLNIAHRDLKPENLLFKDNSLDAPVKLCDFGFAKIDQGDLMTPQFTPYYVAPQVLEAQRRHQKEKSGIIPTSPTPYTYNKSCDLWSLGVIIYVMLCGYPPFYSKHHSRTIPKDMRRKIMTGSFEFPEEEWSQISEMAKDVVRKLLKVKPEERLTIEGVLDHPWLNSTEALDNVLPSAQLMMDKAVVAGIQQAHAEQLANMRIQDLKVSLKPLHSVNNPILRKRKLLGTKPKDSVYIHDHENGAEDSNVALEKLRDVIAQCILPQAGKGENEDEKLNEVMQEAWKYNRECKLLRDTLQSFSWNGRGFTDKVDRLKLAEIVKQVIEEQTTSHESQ
Structure (SMILES),outcome,AC50
N#Cc1c(Cl)c(Cl)c(Cl)c(C#N)c1Cl,inactive,–
CCCC(=NOCC)C1=C(O)CC(CC(C)SCC)CC1=O (stereo not drawn),inactive,–
O=C(O)C(F)(F)C(F)(F)C(F)(F)C(F)(F)C(F)(F)C(F)(F)C(F)(F)F,inactive,–
CNC(=S)S,inactive,–
CN(C)[C@@H]1C(=O)C(C(N)=O)=C(O)[C@@]2(O)C(=O)C3=C(O)c4c(O)cccc4[C@@](C)(O)[C@H]3[C@H](O)[C@@H]12,–,24.2 µM (active)
O=S(=O)(O)C(F)(F)C(F)(F)C(F)(F)C(F)(F)C(F)(F)C(F)(F)C(F)(F)C(F)(F)F,–,44.1 µM (active)
S=C1NCCN1,inactive,–
C=C(C)CN(CC)c1c([N+](=O)[O-])cc(C(F)(F)F)cc1[N+](=O)[O-],inactive,–
